Measured values published in PubChem BioAssay (NCI).
Several values for one entry are separate records, joined by “and”; a condition that tells them apart may be missing. Identical values can stand only once. About 83,000 compounds went through this panel and 20% of them were active in at least one assay; those are over-represented in the sample as a whole.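 Compound tested at a single concentration for 48 hours in 96-well plates; a percent growth value below 10 was scored as active.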 Unmarked numbers belong to inactive results. Activity calls are given as the source filed them.

Each compound was assayed on HL-60(TB) leukemia (assay: NCI-60 one-dose screen, 48 h (100 = growth as untreated, 0 = no growth, -100 = all killed)). Conditions: 10 µM unless noted.

Row | SMILES | growth
1 | C[C@@H](O)[C@H]1C(=O)N2C(C(=O)O)=C(SCCN=CN)C[C@H]12 | 19.1%
2 | O=C1C2=C(CCN(Cc3ccccc3)C2)N2CCN=C2N1Cc1ccc(F)cc1F | 27.8%
3 | O=c1[nH]cnc2c1ncn2C1OC(CO)C(O)C1O (centres undefined) | 97.1% and 89.3% and 101%
4 | COc1ccccc1C1OC2=Nc3cc(C)c(C)cc3NC2C1=O (centres undefined) | 102%
5 | CN1CCN(CC(=O)N(C)c2ccc(N=C(c3ccccc3)c3c(O)[nH]c4ccc(C#N)cc34)cc2)CC1 | 14.9%
6 | CCOC(=O)c1c(C)oc2ncnc(N3CCN(C(=S)Nc4ccccc4)CC3)c12 | 94.7%
7 | COc1ccc2c(c1)[nH]c(=O)c1c3cc(OC)c(OC)cc3cn21 | -18.9% (active)
8 | CCN1CCN(Cc2ccc(NC(=O)Nc3ccc(-n4ccc5c(NC(=O)c6ccccc6)nccc54)cc3)cc2C(F)(F)F)CC1 | 35.8%
9 | COc1ccc(S(=O)(=O)Nc2cc(/C=C\c3cc(OC)c(OC)c(OC)c3)cc(OC)c2OC)cc1 | -42.1% (active)
10 | COc1ccc2nc(NC(=O)CN3CCn4c(nnc4C(F)(F)F)C3)sc2c1 | 103%
11 | O=C(NCCc1ccccc1)C1CCC(=O)N1Cc1ccc(Br)cc1 (centres undefined) | 89%
12 | Cc1c(-c2noc(-c3ccc([N+](=O)[O-])cc3)n2)no[n+]1[O-] | 102%
13 | COc1ccc(-c2nn(-c3cccc(NC(=O)c4ccc(Cl)c(Cl)c4)c3)cc2-c2ccncc2)cc1Cl | 89.1%
14 | Cc1c(N)ccc(-c2ccc(N)c(C)c2S(=O)(=O)O)c1S(=O)(=O)O | 94.7%
15 | CCO/C=N/C1=C(C#N)C(c2ccc(OC)cc2)c2sc3c(F)cccc3c2O1 (centres undefined) | -9.87% (active)
16 | O=C(Nc1ccc(Cl)cc1)Nc1ccc(Cl)c(Cl)c1 | -23.6% (active)
17 | O=S(=O)(Nc1nccs1)c1ccc(Nc2nc(-c3ccncc3)cs2)cc1 | 98.6%
18 | COc1ccc2c(c1)C(=O)c1c-2c(OCCN(C)C)nc2cc(OC)c(OC)cc12 | 89.9%
19 | Cn1c(-c2ccc(Br)cc2)c(O)c(=O)c2c(F)cccc21 | 122%
20 | O=C(CCCCCCSc1nc(-c2ccc(Cl)cc2)cc(-c2ccc(Cl)cc2)n1)NO | 9.99% (active)

Row | SMILES | growth
21 | N#CCCN(CCO)c1ccccc1 | 89.9%
22 | CCNS(=O)(=O)c1ncnc2nc[nH]c12 | 112%
23 | CC(=O)Oc1cc(C(C)C)c(OCCN(C)C)cc1C | 131%
24 | CCOC(=O)N/N=C/c1ccc(OC)c(OC)c1 | 108%
25 | C=C(C)[C@@H]1CCC[C@]2(COS(=O)(=O)c3ccc(C)cc3)CC[C@]3(C)[C@@H](CC[C@@H]4[C@@]5(C)CCCNC(C)(C)[C@@H]5CC[C@]43C)[C@@H]12 | -35% (active)
26 | NC(=O)CSc1oc(-c2ccccc2)nc1S(=O)(=O)c1ccc(Br)cc1 | 82.1%
27 | Cc1cc(Cl)ccc1NC(=O)c1cc2ccccc2cc1O | 1.45% (active)
28 | O=C(c1ccncc1)c1c(Cc2ccccc2)ccc2ccccc12 | 88.1%
29 | O=C1OC(c2ccccc2)=N/C1=C\c1ccccc1 | 113%
30 | O=C(c1ccc(Cl)cc1Cl)N1CCOCC1 | 105%
31 | CCOC(=O)Nc1ccc2c(c1)/C(=N\NC(N)=S)c1ccccc1-2 | 55.4% and 78.8%
32 | Cc1n(Cc2ccc3ccccc3n2)cc[n+]1Cc1ccc2ccccc2c1 | -32.9% (active)
33 | O=C1CC(c2cccc(-c3cccnc3)c2)=Nc2ccc(Br)cc2N1 | 41.6%
34 | NC(=O)CN1C(=O)c2ccccc2C1=O | 96.6%
35 | Cc1cc(N)c2ccccc2[n+]1CCCCCCCCCC[n+]1c(C)cc(N)c2ccccc21 | -65% (active) and -69.4% (active)
36 | CCCC(C)OCC(=O)O (centres undefined) | 88.8%
37 | O=C(CC(SCc1ccccc1)c1ccccc1)c1ccccc1 (centres undefined) | 66.7%
38 | CSc1nc2c(c(=O)[nH]1)N=C1c3ccccc3C(=O)C1C(c1ccccc1)N2 (centres undefined) | -34.8% (active)
39 | O=C(NCc1ccccc1)Nc1ccccc1CNc1nc(Nc2ccc(OCCN3CCCC3)cc2)ncc1Cl | 62.4%
